# According to PubChem BioAssay (NCATS):
# Results filed as inconclusive are left out. Where a call stands in place of a potency, no number is given. Active and inactive are the calls of the source. The call rests on the fitted dose curve; in most records, active means well fitted curve in the direction sought with a large enough effect; inconclusive means small, poorly fitted or top-dose-only effect, or another doubt; inactive means no such curve, though single readings can be large; an effect the other way counts as inactive or inconclusive.
# Key:
# [1] = qHTS of pediatric cancer cell lines to identify multiple opportunities for drug repurposing: Confirmatory screen for SK-N-SH cells (AID 1347129); conditions: SK-N-SH neuroblastoma cell viability; series mostly up to 46.1 µM;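 further: cells exposed to compound for 48 h before viability read; nearly all actives have a fitted effect of over 60% in size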; further: potency means the concentration at half of the fitted maximal effect
# Procedure, shortened: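 Cells (500-1,000/well) rested 5 h, then received compounds for 48 h; metabolically active cells were measured by CellTiter-Glo luminescence. Final concentrations spanned up to 46 µM (MIPE, 11-point) or 0.59 nM-46 µM (NPC, 8-point) in primary screens, 11-point in follow-ups.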
# [2] = test system: Zika virus NS2B-NS3 protease; test: Primary screen GU AMC qHTS for Zika virus inhibitors (AID 1347154); conditions: Zika NS2B-NS3 unlinked protease, AMC fluorogenic substrate; series mostly up to 54.1 µM; further: nearly all actives have a fitted effect of over 70% in size; further: potency means the concentration at half of the fitted maximal effect
# Procedure, shortened: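 Fluorogenic AMC-substrate cleavage by noncovalent NS2B-NS3 protease complex (25 nM, pH 8.0 Tris buffer with Tween 20) followed for 15 minutes at room temperature (~20% conversion). Percent inhibition from ex340/em450 signal change, fitted by 4-parameter Hill equation.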
# [3] = molecular target: Furin (Homo sapiens) (UniProt P09958); test: Furin counterscreen qHTS for Zika virus inhibitors (AID 1347149); conditions: furin enzymatic counterscreen, fluorogenic substrate; series mostly up to 114 µM; further: potency means the concentration at half of the fitted maximal effect; nearly all actives have a fitted effect of over 70% in size
# Chain of Furin (Homo sapiens) (P09958 whole entry, looked up): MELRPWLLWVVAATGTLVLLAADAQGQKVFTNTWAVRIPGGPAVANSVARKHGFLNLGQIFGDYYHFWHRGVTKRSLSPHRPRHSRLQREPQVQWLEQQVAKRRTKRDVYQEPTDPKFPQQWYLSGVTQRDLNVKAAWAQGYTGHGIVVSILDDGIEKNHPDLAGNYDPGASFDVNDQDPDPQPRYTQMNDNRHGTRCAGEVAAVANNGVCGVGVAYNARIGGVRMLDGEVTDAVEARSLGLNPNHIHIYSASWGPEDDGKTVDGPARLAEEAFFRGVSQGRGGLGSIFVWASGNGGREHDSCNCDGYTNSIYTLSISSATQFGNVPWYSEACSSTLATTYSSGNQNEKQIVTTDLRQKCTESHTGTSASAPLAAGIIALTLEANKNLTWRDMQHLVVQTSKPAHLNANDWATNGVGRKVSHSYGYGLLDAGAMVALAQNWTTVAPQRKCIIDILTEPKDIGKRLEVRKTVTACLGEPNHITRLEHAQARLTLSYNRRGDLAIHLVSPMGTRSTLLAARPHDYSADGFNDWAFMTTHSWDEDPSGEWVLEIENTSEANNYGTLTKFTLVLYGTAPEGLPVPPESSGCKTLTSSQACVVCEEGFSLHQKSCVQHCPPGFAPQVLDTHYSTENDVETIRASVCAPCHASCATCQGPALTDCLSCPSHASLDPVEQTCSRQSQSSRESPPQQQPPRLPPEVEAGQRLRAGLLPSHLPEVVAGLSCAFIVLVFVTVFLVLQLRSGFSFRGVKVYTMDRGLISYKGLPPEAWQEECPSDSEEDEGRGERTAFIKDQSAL
# Procedure, shortened: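 Fluorogenic cleavage of BOC-RVRR-AMC (2 microM final, Km ~15 µM) was monitored (ex 340, em 450 nm) at 37C after 15 min RT preincubation of 5 nM furin with compounds in HEPES pH 7.0 buffer with CaCl2 and Triton X-100. Percent inhibition was fitted to a 4-parameter Hill curve.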
# [4] = test system: Zika virus NS2B-NS3 protease (linked construct); test: Confirmatory screen NINDS AMC qHTS for Zika virus inhibitors (AID 1347152); conditions: Purified linked NS2B-NS3, AMC substrate fluorescence; series mostly up to 110 µM; further: potency means the concentration at half of the fitted maximal effect; nearly all actives have a fitted effect of over 70% in size
# Procedure, shortened: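 Linked NS2B-NS3 protease, 1 nM, in 10 mM Tris-HCl pH 8.0, 0.01% Tween 20; compounds preincubated 15 min at room temperature. Nle-KRR-AMC 10 microM (Km 18.3 µM); 15-min fluorescence change (340/450 nm) fitted to 4-parameter Hill.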
# [5] = ZIKV-mCherry secondary qHTS for Zika virus inhibitors (AID 1347158); conditions: Vero cells, ZIKV-mCherry infection imaging, 48-72 h; series mostly up to 49.2 µM; further: top concentration of the series differs between compounds
# Procedure, shortened: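 Vero cells, 5,000/well, plated overnight at 37 °C, then compound added and infected with recombinant ZIKV-mCherry at MOI 1 for 48-72 h. PFA-fixed, Hoechst nuclear stain, high-content imaging; cells with mCherry intensity above 450 RFU scored infected, reported as percent infection.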
# [6] = Confirmatory screen GU Rhodamine qHTS for Zika virus inhibitors qHTS (AID 1347157); conditions: purified enzyme assay, Rhodamine110 substrate fluorescence, 15 min; series mostly up to 114 µM; further: nearly all actives have a fitted effect of over 70% in size; further: potency means the concentration at half of the fitted maximal effect
# Procedure, shortened: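 Percent inhibition came from the 15-min rise in Rhodamine110 fluorescence (1.5 microM substrate, ~15% conversion), normalized to no-inhibitor and no-enzyme wells and Hill-fitted. Unlinked protease, 25 nM, pH 8.0 Tris buffer; compounds up to 114 microM, 15-min preincubation.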
smiles,measurement,setting,value
CC1=C(CO)C(=O)O[C@@H]([C@@H](C)[C@H]2CC[C@H]3[C@@H]4C[C@H]5O[C@]56[C@@H](O)C=CC(=O)[C@]6(C)[C@@H]4CC[C@]23C)C1,Potency,[1],inactive
same,Potency,[2],inactive
CC(=O)SC[C@@H](C)C(=O)N1CCC[C@H]1C(=O)N[C@@H](Cc1ccccc1)C(=O)O,Potency,[2],inactive
Nc1nc(-c2nn(Cc3ccccc3F)c3ncccc23)nc(N)c1N1CCOCC1,Potency,[2],inactive
COc1cc(OC2CCN(C)CC2)ccc1Nc1ncc2c(n1)n(C1CCCC1)c(=O)n2C,Potency,[2],inactive
COc1cccc2nc(-c3cccs3)nc(NN3C(=O)C=C(C)C3=O)c12,Potency,[1],2.96 µM (active)
same,Potency,[2],inactive
O=C(CCCCCCNC(=O)c1cnc(N(c2ccccc2)c2ccccc2)nc1)NO,Potency,[2],inactive
Cc1cc(CN2CCN(c3c(Br)cnc4nc(-c5ccc(N6CCN(C)CC6)cc5)[nH]c34)CC2)no1,Potency,[3],24.1 µM (active)
same,Potency,[4],34.1 µM (active)
same,Potency,[2],24.1 µM (active)
same,Potency,[5],inactive
OCc1ccc(-c2ccc(-c3ccc(CO)s3)o2)s1,Potency,[2],26.7 µM (active)
COc1cc(C(=O)N2CCC(N3CCN(C)CC3)CC2)ccc1Nc1ncc2c(n1)N(C)c1ccccc1C(=O)N2C,Potency,[2],inactive
C=C1C(=CC=C2CCC[C@]3(C)[C@@H]([C@H](C)C=C[C@H](C)C(C)C)CC[C@@H]23)C[C@@H](O)C[C@@H]1O,Potency,[1],inactive
same,Potency,[2],inactive
CC(C)C[C@H](NC(=O)CNC(=O)c1cc(Cl)ccc1Cl)B(O)O,Potency,[1],0.418 µM (active)
same,Potency,[2],inactive
Cn1cc(-c2ccncc2)c(-c2ccc(OCc3ccc4ccccc4n3)cc2)n1,Potency,[2],inactive
COc1cc2c(cc1-c1c(C)noc1C)ncc1[nH]c(=O)n([C@H](C)c3ccccn3)c12,Potency,[6],inactive
O=C(O)Cn1nnc(-c2cc(N3CCC(Oc4cc(F)ccc4Br)CC3)no2)n1,Potency,[6],27.8 µM (active)
